{"source": "PubChem BioAssay AID1814", "about": "(Broad Institute, 2009)", "note": "Hit rate of the full screen: of about 300,000 compounds, about 22,000 (7.3%) were called active. Roughly 2% stayed inconclusive and do not appear here. Shown is part of a subset that was picked to be rich in actives. Values without a mark were called inactive. Cut-off read from the data, not from the text of the source: active = activity score below about -60%; inconclusive = mostly about -28% to -61%; inactive = positive scores."}
{"test": "Activators via SNCA 5'UTR binding, MLPCN (AID 1814)", "details": "alpha-synuclein 5'UTR reporter, activators screen; active compounds read low; tested at 7.5 µM"}
{"smiles": "CC(C)Cc1cc(C(=O)NCCc2ccccc2)no1", "activity score": "-169% (active)"}
{"smiles": "CC1CN/C(=C\\C(=O)c2ccc(Br)cc2)C(=O)N1", "note": "(stereo not given)", "activity score": "62%"}
{"smiles": "CCN1/C(=C/C(=S)Nc2ccccc2)Sc2ccccc21", "activity score": "-111% (active)"}
{"smiles": "Cc1cccc(N2Cc3ccccc3C2=NC(=O)c2ccc(Cl)nc2)c1", "activity score": "-115% (active)"}
{"smiles": "Cc1ccc(/C=N/NC(=S)NC2CCCCC2)o1", "activity score": "-135% (active)"}
{"smiles": "Cc1ccc(NC(=O)NC(=O)c2ccccc2)cc1F", "activity score": "-128% (active)"}
{"smiles": "CCOc1ccc(C(=O)Nc2nccs2)cc1[N+](=O)[O-]", "activity score": "-123% (active)"}
{"smiles": "COc1ccc(OC)c(Nc2nc(-c3ccc(O)c(O)c3)cs2)c1", "activity score": "-158% (active)"}
{"smiles": "COc1ccc(NC(=O)CS(=O)(=O)c2ccccc2)cc1", "activity score": "-62.5% (active)"}
{"smiles": "COc1ccc2nc(NC(=O)NC3CCCCC3)sc2c1", "activity score": "-186% (active)"}
{"smiles": "COC(=O)c1sc(NC(=O)c2ccc(OC)cc2OC)nc1C", "activity score": "101%"}
{"smiles": "O=[N+]([O-])c1ccc2c(c1)C(O)n1nc(-c3ccccc3)nc1S2", "note": "(stereo not given)", "activity score": "-63.3% (active)"}
{"smiles": "CCCNC(=O)c1c(Cl)cnn1-c1ccc(C)cc1", "activity score": "-137% (active)"}
{"smiles": "CC(=O)c1cccc(NC(=O)C2COc3ccccc3O2)c1", "note": "(stereo not given)", "activity score": "-134% (active)"}
{"smiles": "COc1ccc2nc(Nc3nc4cc5c(cc4s3)OCCO5)sc2c1", "activity score": "-103% (active)"}
{"smiles": "CCOc1ccc2nc(N(CCCN(C)C)C(=O)c3ccc(C(=O)c4ccccc4)cc3)sc2c1", "activity score": "90.2%"}
{"smiles": "COc1ccc(C(=O)Nc2cc(C)c(NC(=O)c3ccccc3OC)cn2)cc1", "activity score": "-115% (active)"}
{"smiles": "CC(C)c1ccc(/C=C2\\NC(=O)NC2=O)cc1", "activity score": "-66.1% (active)"}
{"smiles": "COc1ccc(-c2nnc(SC(C)C#N)o2)cc1", "note": "(stereo not given)", "activity score": "-98.3% (active)"}
{"smiles": "S=C(NCCc1ccccc1)Nc1ccccc1", "activity score": "-89.3% (active)"}
{"smiles": "Cc1ccc(C(=O)NNc2ncnc3ccccc23)cc1", "activity score": "-131% (active)"}
{"smiles": "c1c2c(cc3sc(N4CCCCC4)nc13)OCCO2", "activity score": "107%"}
{"smiles": "O=C(CSCc1cccs1)N1CCCC1", "activity score": "-80.2% (active)"}
{"smiles": "Nc1ccc(C(=O)Nc2ccccc2N)cc1", "activity score": "-714% (active)"}
{"smiles": "CCn1nnnc1SCC(=O)c1ccc(C)cc1C", "activity score": "-81% (active)"}
{"smiles": "CCCc1nnc(NC(=O)c2cccs2)s1", "activity score": "-80.1% (active)"}
{"smiles": "Cc1c(C(=O)NCC2CCCO2)sc2nc(-c3ccccc3)cn12", "note": "(stereo not given)", "activity score": "-102% (active)"}
{"smiles": "Cc1cc(Br)ccc1NC(=S)NC1CCCC1", "activity score": "-66.7% (active)"}
{"smiles": "CCCc1cc(=O)[nH]c(SCC(=O)c2c(N)n(CC(C)C)c(=O)n(C)c2=O)n1", "activity score": "88.3%"}
{"smiles": "O=C(NCCNc1ccccc1[N+](=O)[O-])c1ccccc1F", "activity score": "-168% (active)"}
{"smiles": "COc1ccc(NC(=O)C2COc3ccccc3O2)cc1", "note": "(stereo not given)", "activity score": "-133% (active)"}
{"smiles": "CCOc1ccc2nc(Nc3nc4ccc(NC(C)=O)cc4s3)sc2c1", "activity score": "-88.4% (active)"}
{"smiles": "COc1ccc(-c2csc(Nc3ccc(O)cc3)n2)cc1", "activity score": "-170% (active)"}
{"smiles": "CCOc1cc(/C=C2\\SC(N3CCCCC3)=NC2=O)ccc1O", "activity score": "-75.9% (active)"}
{"smiles": "COc1ccccc1N1CCN(C(=O)c2cc(=O)c3cc(C)cc(C)c3o2)CC1", "activity score": "78.3%"}
{"smiles": "O=C(Nc1ccc([N+](=O)[O-])cc1)C1CC12CCC2", "note": "(stereo not given)", "activity score": "-78.2% (active)"}
{"smiles": "COc1ccc(/C(N)=N/OC(=O)Cc2ccccc2)cc1", "activity score": "-125% (active)"}
{"smiles": "CC(C)n1c(=O)[nH]c2cc(C(=O)Nc3ccccc3)ccc21", "activity score": "-119% (active)"}
{"smiles": "COc1ccc(/C=N/Nc2nc3ccccc3c(=O)[nH]2)cc1", "activity score": "-125% (active)"}
{"smiles": "Cc1ccc2cc(/C=N/Nc3ccc(C(=O)O)cc3)c(Cl)nc2c1", "activity score": "-167% (active)"}
{"smiles": "CC(C)Sc1ncnc2c1cnn2-c1ccccc1", "activity score": "-82.1% (active)"}
{"smiles": "O=C(NC(=S)Nc1ccc(Cl)cc1Cl)C1CC1", "activity score": "-107% (active)"}
{"smiles": "O=C(CN1C(=O)COc2ccccc21)Nc1ccc(F)cc1", "activity score": "-126% (active)"}
{"smiles": "Cc1cc(C(=O)N/N=C/c2ccc(N3CCOCC3)cc2)c(C)o1", "activity score": "-87.1% (active)"}
{"smiles": "CCN(CC)c1ccc(/C=N/NC(=O)c2cnccn2)c(O)c1", "activity score": "72.3%"}
{"smiles": "CCc1ccc2nc3sc(C(=O)Nc4nnc(CC)s4)c(N)c3cc2c1", "activity score": "-71.1% (active)"}
{"smiles": "Cc1cccc(-[n+]2c(-c3cccc(Br)c3)[nH]c3nc4ccccc4nc32)c1", "activity score": "73.9%"}
{"smiles": "C=C(C)C(=O)O[C@H]1C/C(C)=C\\C(=O)/C=C(\\C)[C@H](O)[C@@H]2OC(=O)C(=C)[C@@H]21", "activity score": "-250% (active)"}
{"smiles": "CSc1nc(-c2ccccc2)nc(C(Cl)Cl)n1", "activity score": "114%"}
{"smiles": "CCOc1ccc(OCc2cccc(C(=O)N(CC)CC)c2)cc1", "activity score": "50.8%"}
{"smiles": "c1ccc(-n2ncc3c2ncn2c(C4CCCCC4)nnc32)cc1", "activity score": "-128% (active)"}
{"smiles": "Cc1ccc(Oc2cnn(-c3ccccc3)c(=O)c2Br)cc1", "activity score": "-78.5% (active)"}
{"smiles": "CCc1nonc1NC(=O)c1oc2ccc(Cl)cc2c1C", "activity score": "-90.7% (active)"}
{"smiles": "Cc1ccc(NC(=O)c2csc3c2CCCC3)cc1", "activity score": "-158% (active)"}
{"smiles": "O=C(Nc1cccc(Cl)c1)OCc1ccccn1", "activity score": "-131% (active)"}
{"smiles": "COC(=O)c1sccc1NC(=S)Nc1ccc(C)cc1", "activity score": "-77.8% (active)"}
{"smiles": "Cc1ccc(-c2cc(C(=O)NCc3cn(C)nc3C)c3cc(Br)ccc3n2)cc1", "activity score": "-87.5% (active)"}
{"smiles": "CN(Cc1ccccc1)C(=O)CSc1nc2ccccc2[nH]1", "activity score": "-93.7% (active)"}
{"smiles": "COc1cccc(/C=C2\\C=C(c3ccc(C)cc3)OC2=O)c1OC(C)=O", "activity score": "-65.8% (active)"}
{"smiles": "C/C(=N\\NC(=O)c1ccc2ccccc2c1)c1cccnc1", "activity score": "-68.8% (active)"}
{"smiles": "CS(=O)(=O)N1CCc2cc(C(=O)Nc3ccccc3Br)ccc21", "activity score": "-124% (active)"}
{"smiles": "COc1cccc(/C=N/Nc2ncc(C(F)(F)F)cc2Cl)c1O", "activity score": "76.7%"}
{"smiles": "CN(C)CCNC(=O)c1[nH]nc2c1CCc1ccccc1-2", "activity score": "-73.6% (active)"}
{"smiles": "CCc1c(C)nc2cc(-c3cccs3)[nH]n2c1=O", "activity score": "-81% (active)"}
{"smiles": "COc1cccc(/C=N/Nc2ccc(Cl)nn2)c1", "activity score": "-168% (active)"}
{"smiles": "O=C(Nc1ccc(Cl)cc1)/C(=C1\\CCCN1)[N+](=O)[O-]", "activity score": "-97.2% (active)"}
{"smiles": "CCCC(=O)N1c2ccc(-c3csc(N)n3)cc2CC1C", "note": "(stereo not given)", "activity score": "-192% (active)"}
{"smiles": "Cc1ccc(S(=O)(=O)/N=C(/Nc2ccccn2)c2ccc(Cl)cc2)cc1", "activity score": "-118% (active)"}
{"smiles": "O=C(NCCOc1cccnc1)c1ccc(OC2CCN(Cc3ccccn3)CC2)cc1", "activity score": "95.3%"}
{"smiles": "C=CCNc1cnn(-c2ccc(C)cc2)c(=O)c1Cl", "activity score": "-80.9% (active)"}
